# HPGD inh: inhibitors of human 15-hydroxyprostaglandin dehydrogenase (HPGD). purified HPGD, NADH fluorescence kinetic, PGE2 substrate. Potency, µM, inactives show at the top dose activity change, negative = inhibition, most hits filed as inhibitors. actives 4.3% (n = 150,000); further: potency means the concentration at half of the fitted maximal effect
# Target sequence (P15428 whole entry, looked up): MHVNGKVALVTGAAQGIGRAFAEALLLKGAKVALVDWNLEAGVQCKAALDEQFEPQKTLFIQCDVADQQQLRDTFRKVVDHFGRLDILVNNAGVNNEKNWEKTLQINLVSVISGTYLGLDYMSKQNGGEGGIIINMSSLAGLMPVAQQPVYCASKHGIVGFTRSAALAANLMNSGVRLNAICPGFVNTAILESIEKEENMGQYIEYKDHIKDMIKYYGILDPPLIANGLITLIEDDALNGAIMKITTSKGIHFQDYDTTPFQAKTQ
#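 20 nM HPGD preincubated 15 min at room temperature with compound in 50 mM Tris-HCl pH 8, 0.01% Tween 20. Started with 1 mM NAD+ and 30 uM prostaglandin E2; NADH fluorescence (360/450 nm) read 5 times over 30-s intervals, last minus first.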
# Lamin A splicing: LMNA splicing modulation. HeLa LMNA splicing GFP/RFP minigene ratio, 48 h. Potency, µM (highest dose often 46.1 µM), without a hit: top-dose ratio change, negative = inhibition, usual class: inhibitors. actives 0.01% (n = 200,000). AID 1487; active means well fitted inhibition curve with a large enough effect in the signal ratio, with a control signal flat, not every such curve was filed as active; inconclusive means small, poorly fitted or top-dose-only effect, or effect the other way, or a change in a side signal; the % refers to the signal ratio; further: potency means the concentration at half of the fitted maximal effect
#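 Read-out is the ratio of GFP to DsRed2 object intensity, acquired by 488 nm laser-scanning cytometry on HeLa lamin A-EGFP minigene reporter cells. Compound incubation 48 hrs at 37 °C in Opti-MEM with 2% FBS; DMSO 0.5% final.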
# ALDH1A1 block: ALDH1A1 (human) enzyme inhibition; Purified ALDH1A1, NADH fluorescence, propionaldehyde substrate; Potency, µM (doses to about 75.3 µM), for inactives: at the top dose activity, negative = inhibition, usual class: inhibitors; actives 7.3% (n = 220,000); AID 1030;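 further: potency means the concentration at half of the fitted maximal effect; plate controls were no enzyme wells and a reference inhibitor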
# Target sequence (P00352 whole entry, looked up): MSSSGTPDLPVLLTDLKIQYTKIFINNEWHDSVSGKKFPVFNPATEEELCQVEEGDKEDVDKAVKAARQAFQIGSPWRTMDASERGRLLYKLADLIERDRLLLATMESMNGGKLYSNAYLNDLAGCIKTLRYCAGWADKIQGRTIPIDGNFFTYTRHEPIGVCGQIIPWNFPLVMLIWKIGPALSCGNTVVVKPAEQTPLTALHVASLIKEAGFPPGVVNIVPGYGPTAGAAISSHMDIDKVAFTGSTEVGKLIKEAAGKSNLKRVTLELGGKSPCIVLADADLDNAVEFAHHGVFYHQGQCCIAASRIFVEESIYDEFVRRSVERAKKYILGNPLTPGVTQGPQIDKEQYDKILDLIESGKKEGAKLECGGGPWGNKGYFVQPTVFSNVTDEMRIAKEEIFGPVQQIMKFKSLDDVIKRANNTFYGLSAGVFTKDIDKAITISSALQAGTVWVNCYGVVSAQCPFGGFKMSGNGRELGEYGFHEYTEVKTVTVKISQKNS
# PNC inhibitor: perinucleolar compartment assembly inhibition; activity change (PNC), negative = inhibition, % at 10 µM; PC3M PTB-GFP, PNC prevalence imaging, 16 h; active compounds read low; actives 3.1% (n = 140,000); AID 2417;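 active means readout at or below -70, meaning at least 70% loss of cells showing the perinucleolar compartment, a nuclear body marking cancer cells; inconclusive means readout between -30 and a set limit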;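 further: plate controls were DMSO wells for no effect and camptothecin positive control wells for full effect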
#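 PC3M cells stably expressing PTB-GFP, 750–1000 cells/well, treated 16 h at 37 °C with compound (23 nl of library stock), in duplicate. After paraformaldehyde fixation and Hoechst stain, imaged at 20x; PNC prevalence scored by image analysis.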
# KinaseGlo FLuc: blocks Kinase-Glo luciferase, a counter-screen artifact. Q27757. Kinase-Glo luciferase, ATP luminescence, 8 min. Potency, µM (doses to about 38.3 µM), inactives show at the top dose activity change, negative = inhibition, actives largely listed as inhibitors. actives 0.28% (n = 200,000); active means well fitted inhibition curve with a large enough effect; inconclusive means small, poorly fitted or top-dose-only effect; further: potency means the concentration at half of the fitted maximal effect; nearly all actives have a fitted effect of over 60% in size
#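 Recombinant Kinase-Glo luciferase, 10 uM ATP (linear range), luciferin; imidazole pH 7.2 / KCl / MgCl2 / Tween / BSA buffer; 8 min RT; luminescence.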
# * hit, by the source's call; ? = inconclusive; . = no result given; [ ] = another dose, or the depositor's remark. Shown are actives, neighbours in structure and some others; about 10% of the full set was active somewhere. Unless noted, the call rests on the fitted dose curve; in most records, active means well fitted inhibition curve with a large enough effect (not every such curve was filed as active); inconclusive means small, poorly fitted or top-dose-only effect, or another doubt; inactive means no such curve, though single readings can be large or run the other way. Unless noted, on the % scale 0 is the no-effect control and ±100 the full control effect.
SMILES,HPGD inh,Lamin A splicing,ALDH1A1 block,PNC inhibitor,KinaseGlo FLuc
NC(=O)c1ccc[n+]([C@@H]2OC(COP(=O)([O-])OP(=O)(O)OCC3OC(n4cnc5c(N)ncnc54)C(OP(=O)(O)O)C3O)C(O)C2O)c1 (stereo partly drawn),-3%,.,?,.,?
O=C(OCc1nnc(-c2ccccc2)o1)c1ccc(Cl)cc1,.,.,-2%,.,2%
O=C(NCc1ccccc1)C1CCC(CNc2c(N3CCCCC3)c(=O)c2=O)CC1 (stereo not drawn),20µM*,-6%,4%,31,-2%
COc1ccc(CN(C(=O)CNC(=O)c2ccco2)C(C(=O)NC2CCCC2)c2ccco2)cc1 (stereo not drawn),-1%,-1%,0.4µM*,?,0%
COc1ccccc1N1CCN(C(c2cc3cc(C)ccc3[nH]c2=O)c2nnnn2C2CCCC2)CC1 (stereo not drawn),-3%,4%,14µM*,?,0%
COc1ccc2c(c1OC)C(=O)N1N=C(c3ccc(Cl)cc3)CC21 (stereo not drawn),-26%,-15%,11µM*,-93*,-3%
COc1ccccc1OC(=O)c1ccc2nsnc2c1,-14%,-12%,-6%,-81*,-2%
CCCCSc1nnc([C@H](CC(C)C)NC(=O)OC(C)(C)C)o1,-2%,1%,-7%,-17,-8%
Cc1occc1C(=O)NC(C)C(C)(C)C (stereo not drawn),32µM*,-5%,1%,-8,-4%
COc1ccc(NC(=O)c2sc(=S)[nH]c2N)cc1,28µM*,10%,10µM*,14,-1%
O=C(CCN1CCC(c2ccccc2)C1)c1ccc2c(c1)OCCO2 (stereo not drawn),-14%,?,0.11µM*,?,-2%
Cc1nccn1-c1ccc(C=O)cc1,.,6%[46 µM],20µM*,.,0%
CCCCCNC(=O)c1ccc2c(=O)[nH]c3c(C(=O)NCC4CCCO4)sc(=S)n3c2c1 (stereo not drawn),11µM*,-1%,?,27,-3%
COc1ccc(C(=O)Oc2ccc(C(=S)N3CCOCC3)cc2)cc1,.,?,7.1µM*,.,-1%
CN(c1ccccc1)S(=O)(=O)c1cccc(C(=O)NCCc2ccc(O)c(O)c2)c1,.,-24%[46 µM],28µM*,.,7%
CN1CCC2(CC1)CCN(C(=O)c1ccncc1)CC2,1%,.,11%,.,-4%
CN1C(=O)/C(=C2\SC(=S)N(CC3CCCO3)C2=O)c2ccccc21 (stereo not drawn),-3%,0%,?,-27,-2%
CCOC(=O)CSc1nc2ccc(NC(=O)COc3ccc(F)cc3)cc2s1,.,15%[46 µM],.,.,.
Cc1cccc(Cn2c(CNS(=O)(=O)c3ccc4c(c3)CCCC4)nc3cccnc32)c1,.,3%[46 µM],.,.,.
O=C(Nc1ccc(F)c(F)c1)c1ccc(=O)n(Cc2ccc(F)cc2)c1,.,0%[46 µM],.,.,.
CC(C)NC(=O)c1sc2nc3c(c(-c4cccs4)c2c1N)CN(C)CC3,-13%,2%,-11%,32,-3%
CCOc1ccccc1N1CCN(S(=O)(=O)c2cc(C)ccc2OC)CC1,.,.,-17%,.,-4%
COc1ccc(N=C/C=C2/C=C(c3ccccc3)OC(C)(C)O2)cc1,.,?,1.4µM*,.,-3%
Cc1ccc(C(=O)N2CCCC(c3nc4c(nnn4Cc4ccccc4)c(=O)[nH]3)C2)cc1 (stereo not drawn),3.5µM*,-1%,?,?,-1%
CC[n+]1c(/C=C2/C=C(C)CC(C)(C)C2)sc2ccc(OC)cc21,-26%,?,8.9µM*,-30,-9%
SMILES,HPGD inh,Lamin A splicing,ALDH1A1 block,PNC inhibitor,KinaseGlo FLuc
CCc1cccc(CC)c1NC(=O)COC(=O)c1cccc(S(=O)(=O)N2CCc3ccccc3C2)c1,-4%,0%,-1%,-90*,-1%
Cc1noc(C)c1-c1nccc(Nc2ccc(F)cc2)n1,.,?,-12%,.,.
C/C(N)=C(/C#N)C(=O)CSc1nnc(Nc2cccc(C)c2C)s1,28µM*,-9%,?,-3,6%
COc1ccc(CCNC(=O)Cn2c(=O)n(-c3ccc(C)c(F)c3)c(=O)c3sccc32)cc1OC,.,10%[46 µM],6.3µM*,.,-3%
Cc1snc(SCC(=O)c2ccc([N+](=O)[O-])cc2)c1C#N,.,.,2.8µM*,.,3%
O=C(O)C1=C[C@@H](c2ccccc2)C[C@@H](OCc2ccc(CO)cc2)O1,.,.,-14%,.,.
COc1ccc(NC(=O)N2CCC(O)(c3cccnc3)CC2)c(OC)c1,-12%,29%,12%,-82*,-3%
CCOC(=O)c1sc(NC(=O)COC(=O)Cn2cnc3ccccc32)c(C(=O)OCC)c1C,-2%,6%,?,-97*,2%
COc1ccc(C(=O)C2CCCN(C(=O)c3cc(C(C)C)no3)C2)cc1F (stereo not drawn),.,.,1.6µM*,.,.
Cc1ccc(S(=O)(=O)Oc2ccc(/C=N/NC(=O)c3nn(C)cc3Cl)cc2)cc1,-28%,-4%,?,-100*,-1%
O=C(CN(C1CCCCC1)S(=O)(=O)c1ccc(Br)cc1)NCc1ccncc1,.,?,-2%,.,5%
CCOC(=O)c1sc(=S)n(C)c1NC(=O)c1ccc(F)cc1,7.9µM*,-14%,2.5µM*,68,-2%
CNc1cccccc1=S,28µM*,5%,10µM*,5,5%
COC(=O)c1ccc2c(=O)n(-c3ccccc3)c(=S)[nH]c2c1,.,?,?,.,-2%
O=C(O)/C=C\C(=O)Nc1ccc(Oc2ccccc2)cc1,-18%,7%,11µM*,13,-3%
COc1ccc(-n2c(Cc3ccccc3)nnc2SCC(=O)N2CCCc3ccccc32)cc1,-17%,1%,11µM*,-100*,1%
COC(=O)[C@@]1(Cc2ccc(OC)cc2)[C@H]2c3cc(C(=O)N(C)C)n(Cc4ccc(C)c(F)c4F)c3C[C@H]2CN1C(=O)c1ccccc1,-17%,.,-8%,.,-6%
COC(=O)[C@@]1(Cc2ccccc2)[C@H]2c3cc(C(=O)N4CCCC4)n(Cc4cc(F)cc5c4OCOC5)c3C[C@H]2CN1C(=O)c1ccccc1,-12%,.,1%,.,-3%
Cc1ccc2scc(N3CCCCC3C)c(=O)c2c1 (stereo not drawn),.,-1%[46 µM],.,.,.
Cc1ccc(-c2c(C(=O)Nc3ccccc3F)oc(=O)c3ccccc23)cc1,.,-20%[46 µM],.,.,.
COc1ccc(/C=N/Nc2nc(NCc3ccco3)nc(Nc3ccc(OC)cc3)n2)cc1,-27%,-5%,11µM*,14,-1%
Cc1ccc(-c2noc(-c3ccno3)n2)cc1,.,.,-6%,.,.
COc1ccc(-n2c(=O)cnc3cnc(OC)nc32)cc1,.,-3%,22µM*,.,.
O=C(O)c1sccc1S(=O)(=O)Nc1ccc(Cl)cc1,-10%,.,0%,.,0%
CC(C)=C1C(=O)C(c2ccccc2)=C2CN3C(=O)N(CCc4ccccc4)C(=O)[C@]3(C)[C@H]21,-5%,.,-5%,.,-2%
CCn1c(CCc2ccccc2)n[nH]c1=S,.,.,8%,.,-2%

# Screening data: PubChem, National Center for Advancing Translational Sciences (NCATS)
